From PubChem BioAssay AID1963316 (National Center for Advancing Translational Sciences (NCATS), 2024)
Inconclusive results are not listed. Calls of active or inactive are those of the source. The call rests on the fitted dose curve.

Molecular target: Tyrosine-protein kinase ABL1 (Homo sapiens) (UniProt P00519)
Assay: ABL1 kinase (ABL1-N-HiBiT) SDR gain of signal screen - plus ATP
Conditions: purified ABL1-N-HiBiT enzyme, HiBiT luminescence with 50 uM ATP, 30 min; series mostly up to 57.5 µM; signal gain, positive = increase: at the top concentration
Excerpt: National Center for Advancing Translational Sciences (NCATS),
National Institute of Health (NIH), Maryland
Discovery and optimization of novel protein-binding ligands underlies many of the methods and applications of biology, drug discovery, clinical diagnostics, and environmental toxicology. Assays for detecting the interaction of, for example, a molecule with a macromolecular target also referred to here as the target of interest (TOI) is dependent on a compatible output technology. Depending on the nature and knowledge surrounding the TOI, whether a receptor, enzyme, regulatory subunit or scaffold, or a sequence-defined nucleic acid folded into a complex tertiary structure, assay strategies can vary widely.
Here we exploit ligand-biased changes in the structural dynamics of the target protein to control reporter alpha complementation allowing a non-competitive, non-functional, non-separation measure of ligand-target interaction.
Secondly, we show the specificity and sensitivity of the SDR for the Abelson tyrosine kinase (ABL1) compared to the serine/threonine protein kinase A, using an enriched chemical library of 128 compounds selected, in part, for activity annotated with ABL1 kinase activity using the Pharos database (3).
(1) A. S. Dixon et al., NanoLuc Complementation Reporter Optimized for Accurate Measurement of Protein Interactions in Cells. ACS Chem Biol 11, 400-408 (2016).
Chemistry & Biology, 19, 1060 - 1072 (2012).
(3) K. J. Kelleher et al., Pharos 2023: an integrated resource for the understudied human proteome. Nucleic Acids Res 51, D1405-D1416 (2023).
PROTOCOL TABLE (as described by Inglese J, Shamu CE and Guy RK. 2007)
SEQUENCE No. (e.g., 1, 2, 3, etc.); […] (e.g., C. elegans, Compounds, Incubation, Read, etc.); VALUE and DESCRIPTION.
1. Reagent. Dispense 4 uL ABL1-N-HiBiT enzyme per well at a final enzyme concentration of 10 nM in buffer with 50 uM ATP (SDR assay) into columns 2-48 of four replicate Greiner 1536-well white, solid bottom high base, medium plates per assay. Dispense respective buffer without enzyme at 4 uL/well in column 1 of assay plates using BioRaptr 2.
2. Compounds. Library compounds added at 23 nL/well by pin transfer. DMSO neutral control and imatinib positive control added at 25 nL/well, transfer by Mosquito dispenser.
3. Incubation. Incubate enzyme and compounds at room temperature for 30 min, protected from light.
4. Reagent. (SDR assay) Add 3 uL/well of Nano-Glo HiBiT reagent (Promega) to assay plates with ATP.
5. Incubation. (SDR assay) Incubate enzyme solution and HiBiT reagent at room temperature for 10 min, protect from light.
6. Detector. (SDR assay) Luminescence measured using CCD-based camera (ViewLux) with settings as follows: Exposure, 1 sec; Gain, High; Speed, Slow; Binning, 2X.
Inglese J, Shamu CE and Guy RK, Reporting data from high throughput screening of small molecule libraries, Nature Chemical Biology, 2007, 3(8): 438-441. doi.org/10.1038/nchembio0807-438.

Chain of Tyrosine-protein kinase ABL1 (Homo sapiens) (P00519 whole entry, looked up): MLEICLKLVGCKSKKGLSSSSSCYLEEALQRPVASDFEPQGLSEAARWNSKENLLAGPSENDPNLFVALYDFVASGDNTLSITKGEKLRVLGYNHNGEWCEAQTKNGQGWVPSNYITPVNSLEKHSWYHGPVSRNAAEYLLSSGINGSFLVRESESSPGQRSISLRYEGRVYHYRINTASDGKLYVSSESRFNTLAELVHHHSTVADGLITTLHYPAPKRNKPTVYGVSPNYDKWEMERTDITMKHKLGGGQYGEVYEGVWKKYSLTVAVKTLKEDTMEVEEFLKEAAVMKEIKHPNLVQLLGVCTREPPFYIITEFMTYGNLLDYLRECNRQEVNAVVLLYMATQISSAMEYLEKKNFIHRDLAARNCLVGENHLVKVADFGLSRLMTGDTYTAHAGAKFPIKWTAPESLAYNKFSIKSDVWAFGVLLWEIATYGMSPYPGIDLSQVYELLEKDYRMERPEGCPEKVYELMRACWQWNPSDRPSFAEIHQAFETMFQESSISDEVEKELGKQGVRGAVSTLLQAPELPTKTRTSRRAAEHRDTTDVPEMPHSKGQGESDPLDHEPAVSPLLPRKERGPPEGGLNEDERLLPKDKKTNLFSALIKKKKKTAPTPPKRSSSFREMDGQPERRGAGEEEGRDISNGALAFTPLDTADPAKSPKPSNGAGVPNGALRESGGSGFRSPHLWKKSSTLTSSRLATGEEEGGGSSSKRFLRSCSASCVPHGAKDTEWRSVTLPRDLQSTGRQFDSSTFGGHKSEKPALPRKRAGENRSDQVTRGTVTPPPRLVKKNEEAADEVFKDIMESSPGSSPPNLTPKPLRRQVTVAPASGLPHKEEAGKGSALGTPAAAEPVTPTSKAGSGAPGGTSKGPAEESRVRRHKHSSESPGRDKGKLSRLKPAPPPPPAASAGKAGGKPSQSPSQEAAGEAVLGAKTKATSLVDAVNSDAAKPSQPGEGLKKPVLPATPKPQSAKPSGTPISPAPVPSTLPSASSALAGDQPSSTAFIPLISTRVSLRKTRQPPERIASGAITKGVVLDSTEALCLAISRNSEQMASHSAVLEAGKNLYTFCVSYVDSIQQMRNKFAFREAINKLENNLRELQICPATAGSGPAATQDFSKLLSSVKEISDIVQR

SMILES | signal gain, positive = increase
N#Cc1cn([C@@H]2O[C@H](CO)[C@H](O)[C@@H]2O)c2ncnc(N)c12 | 16.4% (inactive)
O=C(NCCCNc1nc(Nc2ccc(N3CCOCC3)cc2)ncc1C1CC1)C1CCC1 | 8.48% (inactive)
O=[N+]([O-])O[C@H]1CO[C@H]2[C@@H]1OC[C@H]2O[N+](=O)[O-] | 2.28% (inactive)
CCNC(=O)C[C@@H]1N=C(c2ccc(Cl)cc2)c2cc(OC)ccc2-n2c(C)nnc21 | -4.29% (inactive)
C/C(O)=C(\C#N)C(=O)Nc1cc(Br)ccc1Br | -66.9% (inactive)
Cc1[nH]nc2ccc(-c3cncc(OC[C@@H](N)Cc4c[nH]c5ccccc45)c3)cc12 | -0.858% (inactive)
